Measurements as given in PubChem BioAssay.

assay: PSAC antagonists in infected red cells, primary screen, cell-based, P. falciparum Indochina, OD700, 18 h (AID 1157); conditions: P. falciparum Indochina infected erythrocytes, osmotic lysis OD700, 18 h; higher = more signal, called active from +8 up or from −8 down

z-score, inactive:
C=CCC(OC(C)=O)[C@@H]1[C@@H](N(Cc2cc3ccccc3o2)C(=O)c2ccc(-c3ccccc3)cc2)c2cc(OCCCO)ccc2N1C(=O)Cc1ccc(OC)cc1 (some centres not stated) 0.703
COCC(=C=CC[C@@H](O)c1ccc(OCCO)cc1)CCO 0.381
CC(C)(C)OC(=O)CC[C@]12N=C(c3ccc(OCCCO)cc3)O[C@H]1c1ccccc1N(Cc1ccccc1)C2=O 2.09
O=C1OCCC/C=C\[C@H]2OC34C=CCN(c5ccc6ccccc6c5)C(=O)[C@H]3N(CCCO)C(=O)[C@@H]4C12 (some centres not stated) 0.187
C=C/C=C/[C@@H]1C(=C)CN([C@@H](Cc2ccccc2)C(=O)OC)[C@H]1[C@@H](O)Cc1ccccc1 0.109
O=C1NC(=O)C2C1C=CC(C(O)c1ccccn1)N2Nc1ccc(Cl)cc1Cl (configuration not stated) 0.949
CC(C)C[C@@H]1NC(=O)CNC(=O)[C@@]23C(=O)N[C@@H](Cc4ccccc4)C2[C@H](C)[C@@]2(C)O[C@H]2C3/C=C/C/C=C\CNC1=O (some centres not stated) -0.16
CCOC(=O)C1=C[C@@H](c2ccccc2)N(S(=O)(=O)c2ccc(C)cc2)[C@H]1c1ccccc1 0.708
[N-]=[N+]=NCc1ccccc1C[C@]1(C(=O)N2CCOCC2)COC(c2ccc(OCCCO)cc2)=N1 2.64
COCCOC(=O)N1C(=O)[C@@]2(c3cc(C#Cc4ccc(OC)cc4)ccc31)[C@H](C(=O)NC[C@H](O)c1ccccc1)[C@H]1C(=O)O[C@H](c3ccccc3)[C@H](c3ccccc3)N1[C@@H]2c1ccc(OCCO)cc1 0.312
COCCOC(=O)N1C(=O)[C@@]2(c3cc(C#CCC(C(=O)OC)C(=O)OC)ccc31)[C@H](c1ccc(OCCO)cc1)N1[C@H](c3ccccc3)[C@H](c3ccccc3)OC(=O)[C@H]1[C@@H]2C(=O)Nc1nc2ccccc2s1 2.21
COCCOC(=O)N1C(=O)[C@@]2(c3cc(C#CCNC(N)=O)ccc31)[C@H](c1ccc(O)cc1)N1[C@H](c3ccccc3)[C@H](c3ccccc3)OC(=O)[C@H]1[C@@H]2C(=O)N1CCN(c2ncccn2)CC1 0.973
COc1cc(C(O)C2C=CC3C(=O)N(Cc4ccccc4)C(=O)C3N2n2cnnc2)cc(OC)c1OC (configuration not stated) -1.04
CCCCC=C[C@@H](NC(=O)c1ccccc1)c1ccccc1 0.765
COc1ccc([Si](C)(C)[C@@H]2[C@@H](CC(=O)N3Cc4ccccc4C[C@H]3CO)O[C@]3(C(=O)N(c4ccccc4)c4ccccc43)[C@H]2C)cc1 1.65
CCOC(=O)C1=CCC(c2ccccc2)N(S(=O)(=O)c2ccc([N+](=O)[O-])cc2)C1 (configuration not stated) 0.46
[N-]=[N+]=NCc1ccccc1[C@@H]1OC(c2ccc(OCCCO)cc2)=N[C@]1(Cc1ccccc1N=[N+]=[N-])C(=O)N1CCCCC1 0.86
C=CCN1C(=O)[C@]2(O[C@H](CCO)[C@@H]([Si](C)(C)c3ccc(OC)cc3)[C@@H]2C)c2cc(N3C(=O)COc4ccccc43)ccc21 0.742
COCCCNC(=O)[C@@]1(c2ccc([N+](=O)[O-])cc2)CC(=O)N(CC23CC4CC(CC(C4)C2)C3)[C@@H]1c1ccc(CO)cc1I 2.31
CC(C)OC(=O)CC(=O)CC(O)c1ccc([N+](=O)[O-])cc1 (configuration not stated) 0.438
CCOC(=O)C1=CCC(c2ccco2)N(S(=O)(=O)c2ccc(C)cc2)C1 (configuration not stated) 0.731
[N-]=[N+]=Nc1ccccc1[C@@H]1OC(c2ccc(OCCCO)cc2)=N[C@]1(Cc1ccccc1)C(=O)NCc1ccccc1 7.04
[N-]=[N+]=NCc1ccccc1C[C@@]1(C(=O)N2CCCCC2)N=C(c2ccc(OCCCO)cc2)O[C@@H]1c1ccccc1CN=[N+]=[N-] 2.31
O=C1C2C=CC(C(O)c3ccc(I)cc3)N(Nc3ccccc3)C2C(=O)N1c1ccccc1 (configuration not stated) 1.83
CC(C)C(=C=CC[C@@H](O)c1cccc(OCCO)c1)C[C@@H](O)c1ccccn1 0.527
COC(=O)[C@@]1(Cc2ccccc2CN=[N+]=[N-])N=C(c2ccc(OCCCO)cc2)O[C@H]1c1ccccc1 3.64
CCOC(=O)C[C@H]1[C@H](OC(=O)c2cc3ccccc3oc2=O)[C@@H](NC(=O)c2ccc3ccccc3c2)c2cc(OCCCO)ccc2N1C(=O)Cc1ccc(OC)cc1 0.525
